About 83,000 compounds went through this panel and 20% of them were active in at least one assay; those are over-represented in the sample as a whole.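 Results are percent growth after 48 hours of single-concentration exposure. 100 means growth as in untreated cells, lower positive values show inhibition; negative values down to -100 show cell death.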 Values without a mark were called inactive. Activity calls are given as the source filed them. Rule for the calls: active = growth percent below 10; inactive = the rest.
Assays:
Test in all cases: NCI-60 one-dose screen, 48 h (100 = growth as untreated, 0 = no growth, -100 = all killed)
Conditions in all cases: 10 µM
SK-MEL-2 melanoma = system: SK-MEL-2 melanoma
EKVX NSCLC = system: EKVX NSCLC
SN12C renal = system: SN12C renal
UO-31 renal = system: UO-31 renal
TK-10 renal = system: TK-10 renal
ACHN renal = system: ACHN renal
CAKI-1 renal = system: CAKI-1 renal
A498 renal = system: A498 renal
CCRF-CEM leukemia = system: CCRF-CEM leukemia
RPMI-8226 leukemia = system: RPMI-8226 leukemia
OVCAR-5 ovarian = system: OVCAR-5 ovarian
OVCAR-4 ovarian = system: OVCAR-4 ovarian
SK-OV-3 ovarian = system: SK-OV-3 ovarian
IGROV1 ovarian = system: IGROV1 ovarian
OVCAR-3 ovarian = system: OVCAR-3 ovarian
HS 578T breast = system: HS 578T breast
NCI/ADR-RES ovarian = system: NCI/ADR-RES ovarian
OVCAR-8 ovarian = system: OVCAR-8 ovarian
MOLT-4 leukemia = system: MOLT-4 leukemia

SMILES	growth (SK-MEL-2 melanoma)	growth (EKVX NSCLC)	growth (SN12C renal)	growth (UO-31 renal)	growth (TK-10 renal)	growth (ACHN renal)	growth (CAKI-1 renal)	growth (A498 renal)	growth (CCRF-CEM leukemia)	growth (RPMI-8226 leukemia)	growth (OVCAR-5 ovarian)	growth (OVCAR-4 ovarian)	growth (SK-OV-3 ovarian)	growth (IGROV1 ovarian)	growth (OVCAR-3 ovarian)	growth (HS 578T breast)	growth (NCI/ADR-RES ovarian)	growth (OVCAR-8 ovarian)	growth (MOLT-4 leukemia)
COc1cccc(C(N)=Nc2ccc(OCCCCCCn3cncn3)cc2)c1	27.3%	42%	30.2%	45.4%	64.3%	45%	39.1%	113%	10.4%	16%	28.2%	60.7%	29.6%	31.4%	16.2%	26.4%	13.5%	–	–
COc1cnc2c(c1)C(=O)c1c-2n(CCCNC(C)C)c(=O)c2cc(OC)c(OC)cc12	107%	92.6%	25%	29.5%	87.6%	3.23% (active)	15.2%	105%	16.2%	-14.8% (active)	70.8%	28.2%	22.1%	32%	5.2% (active)	103%	29.1%	–	–
O=c1[nH][nH]c(Nc2ccccc2)c1N=Nc1ccc(F)cc1	94.1%	72.1%	79.6%	66.2%	94.5%	86.2%	59.3%	110%	93.9%	112%	–	80.5%	94.5%	80.3%	103%	65.2%	100%	101%	–
COc1ccc2nc(Cl)c(-c3cc(-c4ccccc4)nc(=S)[nH]3)cc2c1	9.29% (active)	65.6%	75.6%	–	129%	51.3%	56.9%	87.7%	64.5%	71.7%	95.1%	90.1%	37.4%	79%	80.8%	31.7%	40.9%	68.2%	23.8%
CN1CCc2c(sc3ncnc(N/N=C/c4cn(-c5ccccc5)nc4-c4ccc(Br)cc4)c23)C1	58.3%	20.5%	13.9%	–	92.3%	65.6%	84.1%	94.8%	15.7%	35.8%	48.5%	51.4%	107%	56.7%	4.8% (active)	70.1%	8.08% (active)	4.42% (active)	2.95% (active)
O=C(O)CCCCCCCCCCN1C(=O)/C(=C/c2cnc(-c3ccc(Cl)cc3)s2)SC1=S	-38.6% (active)	-12.5% (active)	-57.4% (active)	38.1%	58.2%	22.1%	12.2%	83.2%	–	74.9%	56.9%	67%	3.51% (active)	23.9%	-15.1% (active)	58.6%	11%	-2.09% (active)	19.7%
COc1ccc2[nH]c(O)c(N=NC(=O)COc3ccc(NC(=O)Nc4ccc(Cl)c(Cl)c4)cc3)c2c1	14.5%	31.9%	-42% (active)	111%	15.5%	57%	60.7%	-1.89% (active)	20.8%	11.1%	-21.8% (active)	-92.7% (active)	-12.4% (active)	-4.72% (active)	-44.5% (active)	-3.4% (active)	84.4%	–	–
NC(=Nc1ccc(OCCCCCCCCn2ccnn2)cc1)c1ccccc1	14.8%	42.7%	32.3%	40.7%	70.9%	34.4%	37.9%	98.1%	15.6%	–	24.9%	57.1%	21.2%	28.9%	25.3%	–	–	–	–
O=c1[nH]n(C(=S)N/N=C/c2ccc(F)cc2)c(=O)c2ccccc12	82.7%	88.2%	71.2%	–	102%	82.5%	82%	105%	12.8%	-22.5% (active)	91.2%	82%	102%	90.5%	32.5%	91.6%	31.1%	36.4%	10.7%
C=C[C@H]1[C@H](O[C@@H]2OC(CO)[C@@H](O)[C@H](O)C2OC(=O)c2c(O)cc(O)cc2-c2cccc(O)c2)OC=C2C(=O)OCC[C@H]21 (some centres not stated)	106%	93.8%	102%	89.3%	102%	105%	93.9%	106%	106%	106%	–	108%	95.7%	101%	112%	99.7%	102%	102%	–
Cc1cccc2cc(-c3cc(-c4ccccc4)nc(=S)[nH]3)c(Cl)nc12	27.8%	76.5%	89.2%	–	136%	78.1%	76.2%	99%	66.2%	81%	108%	99.5%	116%	93.1%	107%	59.4%	56.6%	85.4%	43.6%
O=C(Nc1ccc(OCc2ccccc2)cc1)Nc1ccc(Cl)c(C(F)(F)F)c1	-40.2% (active)	5.04% (active)	2.86% (active)	-1.46% (active)	21%	0.776% (active)	3.68% (active)	-15.1% (active)	-23.4% (active)	-30.4% (active)	–	11.2%	-29.7% (active)	19%	7.77% (active)	-0.0644% (active)	–	2.36% (active)	–
CC(C)C(=O)Nc1ccc(C(=O)NC(=S)Nc2ccc(C(=O)O)cc2)cc1	105%	96.6%	96.3%	88.4%	101%	104%	99.3%	122%	107%	128%	96.6%	111%	99.9%	106%	91.1%	–	104%	111%	–
C/C(=C\CC/C=C(\C)CC/C=C(\C)CC[C@@H](O)C(C)(C)O)CC/C=C(\C)CC[C@@H](O)C(C)(C)O	52.1%	34.5%	12%	30.5%	64.6%	37.5%	47.4%	73.6%	–	-11.4% (active)	56.1%	42%	64.4%	76.8%	42.6%	39%	30.2%	–	0.465% (active)
S=c1nc(-c2ccccc2)cc(-c2cc3ccccc3nc2Cl)[nH]1	37.5%	70%	88.3%	–	162%	77.7%	57.2%	126%	43.5%	76.3%	110%	91.7%	75%	82.8%	76.7%	57.6%	49.1%	76.1%	30.8%
C#CCNC(=O)[C@]12CCC(C)(C)C[C@H]1C1=CC[C@@H]3[C@@](C)(CCC#N)[C@H](C(=C)C)CC[C@@]3(C)[C@]1(C)CC2	57.2%	57.8%	68.7%	36.6%	71.5%	60.2%	40.3%	129%	26.2%	22.2%	77.4%	68.2%	62.6%	71.9%	91.8%	–	62.5%	64.2%	–
O=C1Nc2ccc(Cl)cc2/C1=C/c1cccc(OCc2ccccc2)c1	28.4%	19.4%	36.1%	–	77.2%	24.3%	34.6%	84.2%	-21.5% (active)	-28.1% (active)	69.2%	33.5%	75.3%	36.7%	8.28% (active)	6.44% (active)	8.34% (active)	14.6%	-20.6% (active)
